# Article PMC7862700, “An all-to-all approach to the identification of sequence-specific readers for epigenetic DNA modifications on cytosine”
# Columns and labels:
# Assay in all cases: DAPPL (digital affinity profiling via proximity ligation, sequencing); 10 mM Tris-HCl pH 7.5, 50 mM NaCl, 1 mM DTT, 4% glycerol, room temperature, 30 min; GST-TFs on glutathione beads, 16-mer random dsDNA library, 0.1% formaldehyde crosslink after washing; high values mean tight binding
# FEV = molecular target: T1, FEV (Homo sapiens, UniProt Q99581 1-238); conditions: protein: recombinant; tags: N-terminal GST; dsDNA, one strand shown
# T1 sequence: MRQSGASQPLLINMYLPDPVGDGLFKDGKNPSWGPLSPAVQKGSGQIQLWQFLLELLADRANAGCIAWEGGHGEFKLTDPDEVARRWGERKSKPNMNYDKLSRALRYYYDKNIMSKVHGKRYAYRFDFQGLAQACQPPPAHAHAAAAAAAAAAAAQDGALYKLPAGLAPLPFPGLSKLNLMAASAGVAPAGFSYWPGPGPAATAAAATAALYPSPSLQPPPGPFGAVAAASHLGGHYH
# Method in brief: (§1)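 A tag-only sample was pooled with DNA-barcoded human transcription factors that had been expressed in yeast as GST fusions and captured on glutathione beads. The pools were incubated for 30 min at room temperature with 200 nmole of a random double-stranded 16-mer DNA library in Tris/NaCl/DTT/glycerol buffer, then washed, crosslinked with 0.1% formaldehyde, proximity-ligated (BsaI/T4 ligase, 1 h, 37 °C), PCR-amplified and sequenced on an Illumina NextSeq500. Binding signal is each hexamer's read frequency for a factor divided by its frequency for the tag-only sample.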
# ETV5 = ETV5 (Homo sapiens, UniProt P41161 1-510); conditions: protein: recombinant; tags: N-terminal GST; dsDNA, one strand shown
# Sequence of ETV5 (P41161 whole entry): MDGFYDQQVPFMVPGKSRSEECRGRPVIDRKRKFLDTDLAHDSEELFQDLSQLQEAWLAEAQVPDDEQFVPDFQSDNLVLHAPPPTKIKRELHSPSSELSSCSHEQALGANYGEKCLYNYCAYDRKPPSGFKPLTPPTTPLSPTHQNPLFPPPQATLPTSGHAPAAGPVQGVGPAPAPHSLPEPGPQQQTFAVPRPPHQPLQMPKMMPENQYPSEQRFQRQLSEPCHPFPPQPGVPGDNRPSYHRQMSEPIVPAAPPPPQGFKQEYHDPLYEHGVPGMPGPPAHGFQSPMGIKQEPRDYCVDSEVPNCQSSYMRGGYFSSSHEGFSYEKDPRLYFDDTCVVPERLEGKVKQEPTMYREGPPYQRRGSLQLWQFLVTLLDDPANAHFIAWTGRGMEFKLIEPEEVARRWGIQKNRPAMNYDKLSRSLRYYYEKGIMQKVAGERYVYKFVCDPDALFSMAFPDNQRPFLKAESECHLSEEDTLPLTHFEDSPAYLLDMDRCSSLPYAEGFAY
# Method in brief: as §1
# HSF1 = HSF1 (Homo sapiens, UniProt Q00613 1-529); conditions: protein: recombinant; tags: N-terminal GST; chain copies: 3; dsDNA, one strand shown
# Sequence of HSF1 (Q00613 whole entry): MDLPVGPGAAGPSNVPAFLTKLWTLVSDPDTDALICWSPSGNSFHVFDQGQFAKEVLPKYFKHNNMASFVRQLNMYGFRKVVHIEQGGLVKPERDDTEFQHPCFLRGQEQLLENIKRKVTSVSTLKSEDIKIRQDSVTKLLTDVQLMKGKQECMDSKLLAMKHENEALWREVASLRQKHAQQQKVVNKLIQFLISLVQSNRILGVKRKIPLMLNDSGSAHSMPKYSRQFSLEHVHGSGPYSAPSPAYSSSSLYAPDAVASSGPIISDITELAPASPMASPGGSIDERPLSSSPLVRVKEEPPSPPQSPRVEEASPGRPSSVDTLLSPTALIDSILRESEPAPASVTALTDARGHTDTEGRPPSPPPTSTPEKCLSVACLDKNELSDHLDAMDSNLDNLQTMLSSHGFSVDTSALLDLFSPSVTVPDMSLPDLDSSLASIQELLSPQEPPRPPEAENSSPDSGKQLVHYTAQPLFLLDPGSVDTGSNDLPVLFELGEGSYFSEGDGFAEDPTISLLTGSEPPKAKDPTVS
# Method in brief: as §1
# SPIC = molecular target: T2, SPIC (Homo sapiens, UniProt Q8N5J4 1-248); conditions: protein: recombinant; tags: N-terminal GST; dsDNA, one strand shown
# T2 sequence: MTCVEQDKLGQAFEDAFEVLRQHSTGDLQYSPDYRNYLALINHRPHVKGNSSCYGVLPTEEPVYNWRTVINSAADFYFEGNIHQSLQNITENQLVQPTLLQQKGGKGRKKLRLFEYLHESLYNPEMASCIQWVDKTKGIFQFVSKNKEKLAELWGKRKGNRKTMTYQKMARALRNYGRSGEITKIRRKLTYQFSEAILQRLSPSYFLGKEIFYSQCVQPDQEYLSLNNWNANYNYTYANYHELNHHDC
# Method in brief: as §1
# ELF4 = ELF4 (Homo sapiens, UniProt Q99607 1-663); conditions: protein: recombinant; tags: N-terminal GST; dsDNA, one strand shown
# Sequence of ELF4 (Q99607 whole entry): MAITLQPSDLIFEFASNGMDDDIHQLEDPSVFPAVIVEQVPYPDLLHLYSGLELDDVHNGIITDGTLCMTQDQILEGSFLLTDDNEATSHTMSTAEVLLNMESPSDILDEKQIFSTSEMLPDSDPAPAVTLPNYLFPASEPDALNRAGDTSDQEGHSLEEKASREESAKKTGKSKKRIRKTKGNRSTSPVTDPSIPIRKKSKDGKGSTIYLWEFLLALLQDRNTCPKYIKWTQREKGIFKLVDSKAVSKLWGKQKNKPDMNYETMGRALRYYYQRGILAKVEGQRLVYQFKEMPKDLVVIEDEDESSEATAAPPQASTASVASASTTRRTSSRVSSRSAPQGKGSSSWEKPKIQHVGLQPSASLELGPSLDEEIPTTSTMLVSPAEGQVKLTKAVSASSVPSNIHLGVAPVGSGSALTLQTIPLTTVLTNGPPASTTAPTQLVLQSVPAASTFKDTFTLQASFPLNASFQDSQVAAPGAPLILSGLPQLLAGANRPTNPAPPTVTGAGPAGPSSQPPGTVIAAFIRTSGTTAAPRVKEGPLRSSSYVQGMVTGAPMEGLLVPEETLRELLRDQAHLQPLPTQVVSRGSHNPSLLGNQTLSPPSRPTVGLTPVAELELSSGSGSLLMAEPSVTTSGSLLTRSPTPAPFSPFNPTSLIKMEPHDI
# Method in brief: as §1
# ELK4 = molecular target: T3, ELK4 (Homo sapiens, UniProt P28324-2 1-405); conditions: protein: recombinant; tags: N-terminal GST; dsDNA, one strand shown
# T3 sequence: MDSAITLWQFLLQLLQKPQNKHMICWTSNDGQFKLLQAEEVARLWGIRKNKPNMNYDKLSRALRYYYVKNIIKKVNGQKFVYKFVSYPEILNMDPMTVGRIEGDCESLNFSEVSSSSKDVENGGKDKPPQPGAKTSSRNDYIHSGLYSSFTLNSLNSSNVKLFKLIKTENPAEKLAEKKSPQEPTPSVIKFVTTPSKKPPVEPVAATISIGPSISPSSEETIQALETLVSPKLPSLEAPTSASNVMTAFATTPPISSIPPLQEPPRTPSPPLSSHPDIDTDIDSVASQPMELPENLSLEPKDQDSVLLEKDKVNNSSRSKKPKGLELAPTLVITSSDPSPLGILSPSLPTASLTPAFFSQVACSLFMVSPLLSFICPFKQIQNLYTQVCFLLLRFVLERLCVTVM
# Method in brief: as §1
# ETV2 = molecular target: T4, ETV2 (Homo sapiens, UniProt O00321 1-342); conditions: protein: recombinant; tags: N-terminal GST; dsDNA, one strand shown
# T4 sequence: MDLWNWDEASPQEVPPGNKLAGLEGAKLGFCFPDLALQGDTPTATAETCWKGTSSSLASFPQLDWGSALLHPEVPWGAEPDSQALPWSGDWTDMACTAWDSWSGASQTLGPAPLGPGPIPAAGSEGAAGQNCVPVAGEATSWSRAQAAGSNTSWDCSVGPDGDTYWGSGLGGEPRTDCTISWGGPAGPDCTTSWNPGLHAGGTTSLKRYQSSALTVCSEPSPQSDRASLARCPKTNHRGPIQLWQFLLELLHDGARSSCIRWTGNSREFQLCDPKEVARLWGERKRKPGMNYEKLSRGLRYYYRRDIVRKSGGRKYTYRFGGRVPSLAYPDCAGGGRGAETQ
# Method in brief: as §1
# ELF3 = molecular target: T5, ELF3 (Homo sapiens, UniProt P78545 1-371); conditions: protein: recombinant; tags: N-terminal GST; dsDNA, one strand shown
# T5 sequence: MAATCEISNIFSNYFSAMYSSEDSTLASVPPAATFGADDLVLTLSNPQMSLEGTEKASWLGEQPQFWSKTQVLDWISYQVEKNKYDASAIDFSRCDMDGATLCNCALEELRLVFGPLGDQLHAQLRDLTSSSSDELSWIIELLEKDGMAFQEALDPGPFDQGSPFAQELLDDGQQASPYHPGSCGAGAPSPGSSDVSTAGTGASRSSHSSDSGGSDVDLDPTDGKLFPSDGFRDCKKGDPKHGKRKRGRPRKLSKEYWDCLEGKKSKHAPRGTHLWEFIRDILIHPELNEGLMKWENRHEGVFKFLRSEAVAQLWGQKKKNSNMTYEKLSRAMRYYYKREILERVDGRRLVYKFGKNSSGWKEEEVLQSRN
# Method in brief: as §1
# CRX = CRX (Homo sapiens, UniProt O43186 1-299); conditions: protein: recombinant; tags: N-terminal GST; dsDNA, one strand shown
# Sequence of CRX (O43186 whole entry): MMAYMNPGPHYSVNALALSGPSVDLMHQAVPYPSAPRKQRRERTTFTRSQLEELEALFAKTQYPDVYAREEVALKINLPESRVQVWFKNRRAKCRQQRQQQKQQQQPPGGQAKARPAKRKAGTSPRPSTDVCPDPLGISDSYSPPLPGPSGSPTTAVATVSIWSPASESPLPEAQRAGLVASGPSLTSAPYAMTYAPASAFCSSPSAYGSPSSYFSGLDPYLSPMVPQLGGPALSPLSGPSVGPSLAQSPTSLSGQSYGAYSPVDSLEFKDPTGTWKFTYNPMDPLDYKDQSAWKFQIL
# Method in brief: as §1
# ETV1 = ETV1 (Homo sapiens, UniProt P50549 1-477); conditions: protein: recombinant; tags: N-terminal GST; dsDNA, one strand shown
# Sequence of ETV1 (P50549 whole entry): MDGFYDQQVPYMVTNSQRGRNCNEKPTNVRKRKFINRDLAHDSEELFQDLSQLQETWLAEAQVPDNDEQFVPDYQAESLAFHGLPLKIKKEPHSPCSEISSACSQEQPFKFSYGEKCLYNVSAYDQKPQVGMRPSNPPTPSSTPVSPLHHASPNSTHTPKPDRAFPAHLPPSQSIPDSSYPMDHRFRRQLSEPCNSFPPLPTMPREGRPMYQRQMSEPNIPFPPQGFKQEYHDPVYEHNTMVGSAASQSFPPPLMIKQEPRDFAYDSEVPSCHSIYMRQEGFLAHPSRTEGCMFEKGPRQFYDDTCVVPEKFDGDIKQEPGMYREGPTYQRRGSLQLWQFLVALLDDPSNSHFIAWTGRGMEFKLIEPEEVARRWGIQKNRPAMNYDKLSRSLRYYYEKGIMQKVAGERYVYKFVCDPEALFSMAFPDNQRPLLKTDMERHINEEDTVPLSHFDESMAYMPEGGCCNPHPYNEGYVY
# Method in brief: as §1
# ERF = molecular target: T6, ERF (Homo sapiens, UniProt P50548 1-548); conditions: protein: recombinant; tags: N-terminal GST; dsDNA, one strand shown
# T6 sequence: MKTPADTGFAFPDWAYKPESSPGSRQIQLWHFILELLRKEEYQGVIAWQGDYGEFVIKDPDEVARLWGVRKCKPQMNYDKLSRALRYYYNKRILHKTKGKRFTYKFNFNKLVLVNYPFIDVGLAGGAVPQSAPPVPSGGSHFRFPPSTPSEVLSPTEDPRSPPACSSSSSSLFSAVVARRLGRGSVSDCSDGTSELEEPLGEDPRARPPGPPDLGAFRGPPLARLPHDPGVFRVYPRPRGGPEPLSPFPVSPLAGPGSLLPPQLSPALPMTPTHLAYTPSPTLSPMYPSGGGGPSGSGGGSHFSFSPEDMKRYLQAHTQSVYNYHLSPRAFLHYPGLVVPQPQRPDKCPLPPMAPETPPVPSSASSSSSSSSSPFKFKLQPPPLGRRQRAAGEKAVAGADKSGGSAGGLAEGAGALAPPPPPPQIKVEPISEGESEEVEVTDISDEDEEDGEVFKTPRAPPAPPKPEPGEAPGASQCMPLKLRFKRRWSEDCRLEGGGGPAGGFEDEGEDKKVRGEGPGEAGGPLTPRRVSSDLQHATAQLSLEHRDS
# Method in brief: as §1
# ETV3L = molecular target: T7, ETV3L (Homo sapiens, UniProt Q6ZN32 1-361); conditions: protein: recombinant; tags: N-terminal GST; dsDNA, one strand shown
# T7 sequence: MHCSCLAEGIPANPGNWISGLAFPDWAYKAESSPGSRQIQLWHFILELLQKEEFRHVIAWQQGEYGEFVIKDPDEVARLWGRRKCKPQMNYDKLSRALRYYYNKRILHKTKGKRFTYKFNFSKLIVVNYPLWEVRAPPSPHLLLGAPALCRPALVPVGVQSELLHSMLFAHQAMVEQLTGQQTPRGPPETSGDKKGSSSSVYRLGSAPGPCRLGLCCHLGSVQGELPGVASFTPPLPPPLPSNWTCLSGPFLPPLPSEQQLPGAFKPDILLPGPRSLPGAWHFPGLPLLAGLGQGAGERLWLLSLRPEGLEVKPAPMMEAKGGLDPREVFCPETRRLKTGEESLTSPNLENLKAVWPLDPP
# Method in brief: as §1
# ETS2 = molecular target: T8, ETS2 (Homo sapiens, UniProt P15036 1-469); conditions: protein: recombinant; tags: N-terminal GST; dsDNA, one strand shown
# T8 sequence: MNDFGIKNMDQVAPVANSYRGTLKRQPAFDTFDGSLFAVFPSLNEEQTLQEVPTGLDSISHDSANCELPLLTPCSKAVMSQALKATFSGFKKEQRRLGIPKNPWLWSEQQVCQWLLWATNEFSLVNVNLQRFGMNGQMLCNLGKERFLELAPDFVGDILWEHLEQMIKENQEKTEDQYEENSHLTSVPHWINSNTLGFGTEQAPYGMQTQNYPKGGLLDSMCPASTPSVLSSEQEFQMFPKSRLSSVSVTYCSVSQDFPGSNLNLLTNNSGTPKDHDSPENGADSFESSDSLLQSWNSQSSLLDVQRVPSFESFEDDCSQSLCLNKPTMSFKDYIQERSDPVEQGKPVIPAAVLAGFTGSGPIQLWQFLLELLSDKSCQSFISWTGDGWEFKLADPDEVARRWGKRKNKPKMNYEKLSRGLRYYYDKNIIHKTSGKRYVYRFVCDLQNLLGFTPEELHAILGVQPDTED
# Method in brief: as §1
# SPDEF = molecular target: T9, SPDEF (Homo sapiens, UniProt O95238 1-335); conditions: protein: recombinant; tags: N-terminal GST; dsDNA, one strand shown
# T9 sequence: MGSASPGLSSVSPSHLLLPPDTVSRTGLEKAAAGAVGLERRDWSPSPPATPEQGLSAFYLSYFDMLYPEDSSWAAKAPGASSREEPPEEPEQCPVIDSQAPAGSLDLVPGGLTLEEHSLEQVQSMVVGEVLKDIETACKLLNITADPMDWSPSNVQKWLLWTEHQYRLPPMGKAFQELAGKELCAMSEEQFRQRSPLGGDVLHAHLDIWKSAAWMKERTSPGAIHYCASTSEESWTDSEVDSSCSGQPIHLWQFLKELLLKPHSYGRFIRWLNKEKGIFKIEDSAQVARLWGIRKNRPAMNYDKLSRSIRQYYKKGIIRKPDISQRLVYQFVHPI
# Method in brief: as §1
# ETV7 = molecular target: T10, ETV7 (Homo sapiens, UniProt Q9Y603 1-341); conditions: protein: recombinant; tags: N-terminal GST; dsDNA, one strand shown
# T10 sequence: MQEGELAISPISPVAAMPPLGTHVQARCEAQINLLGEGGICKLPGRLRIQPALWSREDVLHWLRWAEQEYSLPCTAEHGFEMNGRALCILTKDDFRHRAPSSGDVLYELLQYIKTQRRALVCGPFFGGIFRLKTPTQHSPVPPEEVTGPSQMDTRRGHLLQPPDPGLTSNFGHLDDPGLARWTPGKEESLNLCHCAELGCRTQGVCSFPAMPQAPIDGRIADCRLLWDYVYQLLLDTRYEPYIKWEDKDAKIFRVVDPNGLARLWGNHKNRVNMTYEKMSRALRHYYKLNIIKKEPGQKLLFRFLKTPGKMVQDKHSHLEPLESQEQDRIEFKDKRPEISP
# Method in brief: as §1
# ELF5 = molecular target: T11, ELF5 (Homo sapiens, UniProt Q9UKW6-2 1-255); conditions: protein: recombinant; tags: N-terminal GST; dsDNA, one strand shown
# T11 sequence: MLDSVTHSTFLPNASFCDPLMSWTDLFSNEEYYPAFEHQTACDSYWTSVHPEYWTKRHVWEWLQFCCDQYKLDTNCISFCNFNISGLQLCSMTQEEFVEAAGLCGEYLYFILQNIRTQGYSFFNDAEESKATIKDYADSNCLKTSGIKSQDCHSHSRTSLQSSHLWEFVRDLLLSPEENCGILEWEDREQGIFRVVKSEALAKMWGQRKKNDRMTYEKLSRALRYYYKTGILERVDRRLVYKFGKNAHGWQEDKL
# Method in brief: as §1
# ETV3 = molecular target: T12, ETV3 (Homo sapiens, UniProt P41162-2 1-143); conditions: protein: recombinant; tags: N-terminal GST; dsDNA, one strand shown
# T12 sequence: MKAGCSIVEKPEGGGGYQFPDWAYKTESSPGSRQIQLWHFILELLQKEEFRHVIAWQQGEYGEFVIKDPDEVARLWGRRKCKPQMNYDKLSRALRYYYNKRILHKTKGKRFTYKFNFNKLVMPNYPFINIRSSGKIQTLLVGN
# Method in brief: as §1
# ETV6 = ETV6 (Homo sapiens, UniProt P41212 1-452); conditions: protein: recombinant; tags: N-terminal GST; dsDNA, one strand shown
# Sequence of ETV6 (P41212 whole entry): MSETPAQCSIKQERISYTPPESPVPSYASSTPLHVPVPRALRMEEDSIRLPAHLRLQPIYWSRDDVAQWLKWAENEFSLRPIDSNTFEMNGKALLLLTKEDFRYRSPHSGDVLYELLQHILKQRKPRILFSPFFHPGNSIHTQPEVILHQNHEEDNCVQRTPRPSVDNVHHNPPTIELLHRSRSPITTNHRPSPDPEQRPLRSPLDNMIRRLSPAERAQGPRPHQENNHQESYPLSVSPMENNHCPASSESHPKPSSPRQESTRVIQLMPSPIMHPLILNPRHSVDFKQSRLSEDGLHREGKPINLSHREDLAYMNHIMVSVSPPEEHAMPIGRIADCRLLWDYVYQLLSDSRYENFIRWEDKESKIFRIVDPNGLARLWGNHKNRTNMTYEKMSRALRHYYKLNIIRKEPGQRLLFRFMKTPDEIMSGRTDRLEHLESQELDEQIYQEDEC
# Method in brief: as §1
sequence,measurement,setting,value
ATTATC,binding signal,FEV,"1.29 fold enrichment (6-mer frequency, TF over GST control)"
same,binding signal,ETV5,"1.26 fold enrichment (6-mer frequency, TF over GST control)"
same,binding signal,HSF1,"2.51 fold enrichment (6-mer frequency, TF over GST control)"
same,binding signal,SPIC,"1.34 fold enrichment (6-mer frequency, TF over GST control)"
same,binding signal,ELF4,"1.32 fold enrichment (6-mer frequency, TF over GST control)"
same,binding signal,ELK4,"1.39 fold enrichment (6-mer frequency, TF over GST control)"
same,binding signal,ETV2,"1.38 fold enrichment (6-mer frequency, TF over GST control)"
same,binding signal,ELF3,"1.39 fold enrichment (6-mer frequency, TF over GST control)"
same,binding signal,CRX,"3.86 fold enrichment (6-mer frequency, TF over GST control)"
same,binding signal,ETV1,"1.31 fold enrichment (6-mer frequency, TF over GST control)"
same,binding signal,ERF,"1.36 fold enrichment (6-mer frequency, TF over GST control)"
same,binding signal,ETV3L,"1.39 fold enrichment (6-mer frequency, TF over GST control)"
same,binding signal,ETS2,"1.29 fold enrichment (6-mer frequency, TF over GST control)"
same,binding signal,SPDEF,"1.34 fold enrichment (6-mer frequency, TF over GST control)"
same,binding signal,ETV7,"1.18 fold enrichment (6-mer frequency, TF over GST control)"
same,binding signal,ELF5,"1.31 fold enrichment (6-mer frequency, TF over GST control)"
same,binding signal,ETV3,"1.37 fold enrichment (6-mer frequency, TF over GST control)"
same,binding signal,ETV6,"1.29 fold enrichment (6-mer frequency, TF over GST control)"
